Experimental data from PubChem BioAssay (NCI).
This is part of a sample that, as a whole, favours compounds with a hit. Of some 83,000 tested, about 20% had one in any assay.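 48-hour exposure, single concentration, 96-well plates; percent growth endpoint where 0 means no net growth. Active: below 10.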 The source made the active and inactive calls.

Each compound was assayed on DU-145 prostate (assay: NCI-60 one-dose screen, 48 h (100 = growth as untreated, 0 = no growth, -100 = all killed)). Details: 10 µM.

| SMILES | growth |
| --- | --- |
| CCc1ccc(-c2ccc(-n3nc(C)c4c(N)nc(Cc5ccccc5)nc43)cc2)cc1 | 77% (inactive) |
| O=[N+]([O-])c1ccc2ncccc2c1Cl | -26% (active) |
| Cc1ccc(-n2nnnc2N)c(C)c1 | 122% (inactive) |
| Oc1ccc(-c2[nH]c3ccccc3c2-c2nc3ccccc3o2)cc1 | 78.6% (inactive) |
| CCc1ccc(C2=NN(c3ccc(S(C)(=O)=O)cc3)C(=O)CC2)cc1 | 21.3% (inactive) |
| COc1ccc(-c2nn(-c3cccc(Cl)c3)cc2-c2c(C#N)c(=O)n3[nH]c(-c4ccc(C)cc4)nc3c2C#N)cc1 | 28.4% (inactive) |
| O=C1c2ccccc2C(=O)c2c1ccc(C(Br)Br)c2[N+](=O)[O-] | 59.4% (inactive) |
| CCOC(=O)CC(S(=O)(=O)c1ccccc1)S(=O)(=O)c1ccccc1 | 111% (inactive) |
| CC(=O)Nc1ccc(S(=O)(=O)c2ccnc3cc(Cl)ccc23)cc1 | 53.7% (inactive) |
| O=C(Nc1cc([N+](=O)[O-])c2[nH]c(=O)c3ccccc3c2c1)C(F)(F)F | 97.1% (inactive) |
| COc1cc2c(cc1NC(=O)C(F)(F)F)-c1ccc(NC(=O)C(F)(F)F)cc1C2 | 93.4% (inactive) |
| COc1ccc(/C(C#N)=C/c2cccc(OC)c2OC)cc1 | 106% (inactive) |
| C/C(=C/CCC(C)[C@@H]1CC[C@]2(C)C3=C(CC[C@@]12C)[C@@]1(C)CCC(=O)C(C)(C)[C@@H]1CC3)C(=O)O (stereo not given in full) | -92.3% (active) |
| N#CC1=CC2CN(Cc3ccccc3)C1C1C(=O)N(c3ccccc3)C(=O)C21 (stereo not given) | 105% (inactive) |
| COC(=O)C1OC1c1cc([N+](=O)[O-])ccc1OC (stereo not given) | 109% (inactive) |
| O=c1cn[nH]c2ccc(Br)cc12 | 105% (inactive) |
| COc1cc(CNC(=O)C2CSC3(C)c4ccccc4C(=O)N23)cc(OC)c1OC (stereo not given) | 109% (inactive) |
| O=C1/C=C/[C@@H](O)[C@@H]2C[C@@H](O)C[C@H]2/C=C/CCC[C@H](C(F)(F)F)O1 | 28.2% (inactive) |
| O=C1CCn2c1c(O)c1ccccc1c2=O | 114% (inactive) |
| COc1ccc(/C(=N\N)C(=O)c2ccccc2)cc1 (tested in a mixture with another compound) | 108% (inactive) |

| SMILES | growth |
| --- | --- |
| O=C(CCl)Nc1ccc(Cc2ccc(NC(=O)CCl)cc2)cc1 | 32.3% (inactive) |
| CCOC(=O)C1=CSC2=NC3=C(CCC/C3=C\c3cc(OC)c(OC)c(OC)c3)C(c3cc(OC)c(OC)c(OC)c3)N12 (stereo not given) | 8.85% (active) |
| C=CCSC(CC)(CC)C(=O)NC | 120% (inactive) |
| CCN(CCCNc1cc2c(c(N)c1S(=O)(=O)O)C(=O)c1ccccc1C2=O)c1ccccc1 | 124% (inactive) |
| Cc1ccc(S(=O)(=O)N/N=C2\CCCc3ccccc32)cc1 | 114% (inactive) |
| COc1cc(-c2nn(-c3cccc(NC(=O)CCNc4ccc(N5CCOCC5)cc4)c3)cc2-c2ccncc2)ccc1Cl | 29.2% (inactive) |
| COc1cc2c(cc1NC(=O)C(Cl)Cl)-c1ccc(NC(=O)C(Cl)Cl)cc1C2 | -68.4% (active) |
| OCC1OC2C(NC(=S)N2c2ccccc2)C(O)C1O (stereo not given) | 107% (inactive) |
| Cc1cc(O)ccc1C1=NN(c2ccc(S(C)(=O)=O)cc2)C(=O)CC1 | 92.2% (inactive) |
| Cc1c(Cl)cccc1NC(=O)CN1CCOCC1 | 102% (inactive) |
| O=C1c2ccccc2C(=O)c2c1ccc(C(Br)Br)c2Cl | 33.1% (inactive) |
| CC[C@@H](C(=O)[C@@H](C)[C@@H](O)[C@H](C)[C@@H]1O[C@@H]([C@@H](CC)C(=O)N(CC)CC)CC[C@@H]1C)C1O[C@]2(C=CC(=O)[C@]3(CC[C@@](C)([C@H]4CC[C@](O)(CC)[C@H](C)O4)O3)O2)[C@H](C)C[C@@H]1C (stereo not given in full) | 68.5% (inactive) |
| COc1cc(C(=O)n2nc(-c3cc(OC)c(OC)c(OC)c3)nc2N)cc(OC)c1OC | 101% (inactive) |
| COc1ccc(C(=O)N2C=Cc3ccccc3C2C#N)cc1 (stereo not given) | 109% (inactive) |
| COc1ccc(-c2nn(-c3cccc(Cl)c3)cc2-c2cc(-c3ccccc3)[nH]c(=O)c2C#N)cc1 | 47.1% (inactive) |
| CCOC(=O)C1C(C(=O)OCC)C2C(=O)C3C(C(=O)OCC)C(C(=O)OCC)C3C(=O)C12 (stereo not given) | 110% (inactive) |
| CC1=CC2C(C(O)CC3(C)C2CC(C)C32OCOC23COCO3)C2(C)C/C(=C/O)C(=O)C=C12 (stereo not given) | 44.1% (inactive) |
| CCN(CC)CCOc1cccc2c1C(=O)c1ccccc1C2=O | 100% (inactive) |
| Cc1c2cnccc2c(C)c2c1oc1ccccc12 | 54.1% (inactive) |
| O=C(Nc1ccc(NS(=O)(=O)c2ccc(F)cc2)cc1)C12CC3CC(CC(C3)C1)C2 | 103% (inactive) |

What follows are compounds tested on K-562 leukemia in the same assay as above. Details: 10 µM.

| SMILES | growth |
| --- | --- |
| CCc1ccc(-c2ccc(-n3nc(C)c4c(N)nc(Cc5ccccc5)nc43)cc2)cc1 | 7.44% (active) |
| O=[N+]([O-])c1ccc2ncccc2c1Cl | 12.1% (inactive) |
| Cc1ccc(-n2nnnc2N)c(C)c1 | 115% (inactive) |
| Oc1ccc(-c2[nH]c3ccccc3c2-c2nc3ccccc3o2)cc1 | 19.2% (inactive) |
| CCc1ccc(C2=NN(c3ccc(S(C)(=O)=O)cc3)C(=O)CC2)cc1 | 10.4% (inactive) |
| COc1ccc(-c2nn(-c3cccc(Cl)c3)cc2-c2c(C#N)c(=O)n3[nH]c(-c4ccc(C)cc4)nc3c2C#N)cc1 | 4.62% (active) |
| O=C1c2ccccc2C(=O)c2c1ccc(C(Br)Br)c2[N+](=O)[O-] | -7.68% (active) |
| CCOC(=O)CC(S(=O)(=O)c1ccccc1)S(=O)(=O)c1ccccc1 | 78.7% (inactive) |
| CC(=O)Nc1ccc(S(=O)(=O)c2ccnc3cc(Cl)ccc23)cc1 | 78.9% (inactive) |
| O=C(Nc1cc([N+](=O)[O-])c2[nH]c(=O)c3ccccc3c2c1)C(F)(F)F | 84.6% (inactive) |
| COc1cc2c(cc1NC(=O)C(F)(F)F)-c1ccc(NC(=O)C(F)(F)F)cc1C2 | 100% (inactive) |
| COc1ccc(/C(C#N)=C/c2cccc(OC)c2OC)cc1 | 33.3% (inactive) |
| C/C(=C/CCC(C)[C@@H]1CC[C@]2(C)C3=C(CC[C@@]12C)[C@@]1(C)CCC(=O)C(C)(C)[C@@H]1CC3)C(=O)O (stereo not given in full) | -16.1% (active) |
| N#CC1=CC2CN(Cc3ccccc3)C1C1C(=O)N(c3ccccc3)C(=O)C21 (stereo not given) | 92.4% (inactive) |
| COC(=O)C1OC1c1cc([N+](=O)[O-])ccc1OC (stereo not given) | 95.5% (inactive) |
| O=c1cn[nH]c2ccc(Br)cc12 | 95.7% (inactive) |
| COc1cc(CNC(=O)C2CSC3(C)c4ccccc4C(=O)N23)cc(OC)c1OC (stereo not given) | 71.9% (inactive) |
| O=C1/C=C/[C@@H](O)[C@@H]2C[C@@H](O)C[C@H]2/C=C/CCC[C@H](C(F)(F)F)O1 | 20.7% (inactive) |
| O=C1CCn2c1c(O)c1ccccc1c2=O | 130% (inactive) |
| COc1ccc(/C(=N\N)C(=O)c2ccccc2)cc1 (tested in a mixture with another compound) | 101% (inactive) |

| SMILES | growth |
| --- | --- |
| O=C(CCl)Nc1ccc(Cc2ccc(NC(=O)CCl)cc2)cc1 | 0.772% (active) |
| CCOC(=O)C1=CSC2=NC3=C(CCC/C3=C\c3cc(OC)c(OC)c(OC)c3)C(c3cc(OC)c(OC)c(OC)c3)N12 (stereo not given) | 38.7% (inactive) |
| C=CCSC(CC)(CC)C(=O)NC | 98.3% (inactive) |
| CCN(CCCNc1cc2c(c(N)c1S(=O)(=O)O)C(=O)c1ccccc1C2=O)c1ccccc1 | 101% (inactive) |
| Cc1ccc(S(=O)(=O)N/N=C2\CCCc3ccccc32)cc1 | 97.2% (inactive) |
| COc1cc(-c2nn(-c3cccc(NC(=O)CCNc4ccc(N5CCOCC5)cc4)c3)cc2-c2ccncc2)ccc1Cl | 11.2% (inactive) |
| COc1cc2c(cc1NC(=O)C(Cl)Cl)-c1ccc(NC(=O)C(Cl)Cl)cc1C2 | 20.7% (inactive) |
| OCC1OC2C(NC(=S)N2c2ccccc2)C(O)C1O (stereo not given) | 108% (inactive) |
| Cc1cc(O)ccc1C1=NN(c2ccc(S(C)(=O)=O)cc2)C(=O)CC1 | 20.6% (inactive) |
| Cc1c(Cl)cccc1NC(=O)CN1CCOCC1 | 91.6% (inactive) |
| O=C1c2ccccc2C(=O)c2c1ccc(C(Br)Br)c2Cl | -28.9% (active) |
| CC[C@@H](C(=O)[C@@H](C)[C@@H](O)[C@H](C)[C@@H]1O[C@@H]([C@@H](CC)C(=O)N(CC)CC)CC[C@@H]1C)C1O[C@]2(C=CC(=O)[C@]3(CC[C@@](C)([C@H]4CC[C@](O)(CC)[C@H](C)O4)O3)O2)[C@H](C)C[C@@H]1C (stereo not given in full) | 19.3% (inactive) |
| COc1cc(C(=O)n2nc(-c3cc(OC)c(OC)c(OC)c3)nc2N)cc(OC)c1OC | 77.8% (inactive) |
| COc1ccc(C(=O)N2C=Cc3ccccc3C2C#N)cc1 (stereo not given) | 67.4% (inactive) |
| COc1ccc(-c2nn(-c3cccc(Cl)c3)cc2-c2cc(-c3ccccc3)[nH]c(=O)c2C#N)cc1 | 44.9% (inactive) |
| CCOC(=O)C1C(C(=O)OCC)C2C(=O)C3C(C(=O)OCC)C(C(=O)OCC)C3C(=O)C12 (stereo not given) | 94.2% (inactive) |
| CC1=CC2C(C(O)CC3(C)C2CC(C)C32OCOC23COCO3)C2(C)C/C(=C/O)C(=O)C=C12 (stereo not given) | 2.43% (active) |
| CCN(CC)CCOc1cccc2c1C(=O)c1ccccc1C2=O | 93.8% (inactive) |
| Cc1c2cnccc2c(C)c2c1oc1ccccc12 | 77.2% (inactive) |
| O=C(Nc1ccc(NS(=O)(=O)c2ccc(F)cc2)cc1)C12CC3CC(CC(C3)C1)C2 | 74.7% (inactive) |
